HP1b binding inh: HP1-beta chromodomain-methylated histone interaction inhibition | 390,000 compounds, 0.56% hits | Potency, µM (top dose mostly 114 µM), hits mostly inhibitors | P83916 | AlphaScreen HP1-beta / biotin-H3K9me3 peptide binding; note: nearly all actives have a fitted effect of over 70% in size
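Compound inhibition of the preformed complex between 50 nM HP1-beta and 50 nM biotinylated H3K9me3 peptide was read by AlphaScreen. Buffer was PBS pH 7.4 with 0.01% Tween-20. Incubations ran 30 min at room temperature, with 10 ug/mL donor/acceptor beads.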
G9a block: inhibitors of human histone lysine methyltransferase G9a. 350,000 compounds, 8.8% hits. Q96KQ7. AID 504332. G9a H3K9 monomethylation, AlphaScreen, 2 h. Potency, µM (highest dose often 102 µM), actives largely listed as inhibitors; note: nearly all actives have a fitted effect of over 75% in size
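Methyltransferase reactions run at room temperature for 2 h (20 nM enzyme, 500 nM biotin-H3K9 peptide, 20 uM SAM) after a 15 min compound preincubation; product detected by AlphaScreen beads and anti-H3K9me1 antibody.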
PLK1 PBD block: inhibitors of human PLK1 polo-box domain binding. Potency, µM, actives largely listed as inhibitors. P53350. 360,000 compounds, 2.8% hits. AID 720504. Plk1 PBD binding of FITC phosphopeptide, fluorescence polarization; note: series mostly up to about 57 µM; nearly all actives have a fitted effect of over 65% in size
Target sequence (P53350 whole entry, looked up, the tested form may be a part): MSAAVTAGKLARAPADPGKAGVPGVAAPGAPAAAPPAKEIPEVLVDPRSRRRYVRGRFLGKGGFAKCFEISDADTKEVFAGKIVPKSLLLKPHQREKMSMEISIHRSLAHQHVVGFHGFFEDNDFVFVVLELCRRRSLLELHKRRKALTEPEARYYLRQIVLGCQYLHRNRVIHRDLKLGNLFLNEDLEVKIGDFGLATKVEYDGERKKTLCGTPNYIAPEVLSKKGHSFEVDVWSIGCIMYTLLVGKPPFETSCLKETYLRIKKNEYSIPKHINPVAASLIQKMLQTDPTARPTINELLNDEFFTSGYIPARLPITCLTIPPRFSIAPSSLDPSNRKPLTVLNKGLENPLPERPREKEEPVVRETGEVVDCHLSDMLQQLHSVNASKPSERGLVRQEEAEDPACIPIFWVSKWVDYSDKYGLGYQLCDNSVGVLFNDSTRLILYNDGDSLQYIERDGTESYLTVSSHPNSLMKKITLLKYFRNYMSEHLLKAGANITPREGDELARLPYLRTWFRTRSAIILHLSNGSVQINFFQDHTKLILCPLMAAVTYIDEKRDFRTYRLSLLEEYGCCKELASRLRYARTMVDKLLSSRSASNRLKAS
JMJD2A Tudor: inhibitors of human JMJD2A Tudor domain; Potency, µM (titrated, usually from 114 µM), hits mostly inhibitors; O75164; AlphaScreen JMJD2A-Tudor / H3K4me3 peptide binding; 390,000 compounds, 4.4% hits; note: nearly all actives have a fitted effect of over 50% in size
ALOX12 inh: ALOX12 (human) lipoxygenase inhibition; P18054; purified 12hLO, xylenol orange hydroperoxide absorbance; Potency, µM (top dose mostly 108 µM), hits mostly inhibitors; 580,000 compounds, 1.1% hits; AID 1671190
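Purified human 12hLO at 150 nM in 25 mM Hepes, 0.01% Triton X-100, pH 7.0, preincubated 15 min at room temperature with compound. Reaction started with 40 uM arachidonic acid, 30 min at room temperature. Hydroperoxide measured by Fe-xylenol orange, 573/405 nm absorbance ratio.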
BAZ2B inh: BAZ2B (human) inhibition. AlphaScreen BAZ2B-H3K14Ac peptide displacement. Potency, µM (doses to about 114 µM), actives largely listed as inhibitors. 360,000 compounds, 4.4% hits; note: nearly all actives have a fitted effect of over 60% in size
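In this displacement format the biotinylated H3(5-23) peptide acetylated at Lys14 serves as ligand at 50 nM, with BAZ2B at 50 nM in PBS pH 7.4 containing 0.01% Tween-20. Donor and acceptor beads are 10 ug/mL final.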
A number is an active result; i = inactive; ? = inconclusive; nt = no result given; [ ] = another dose, or the depositor's remark. An excerpt weighted towards active compounds, which were near 9% of everything screened. Calls come from the whole dose curve; as a rule, active = well fitted curve in the direction sought with a large enough effect; inconclusive = small, poorly fitted or top-dose-only effect, or another doubt; inactive = no such curve, though single readings can be large; an effect the other way counts as inactive or inconclusive.

SMILES | HP1b binding inh | G9a block | PLK1 PBD block | JMJD2A Tudor | ALOX12 inh | BAZ2B inh
COc1ccc(Br)cc1S(=O)(=O)NNC(=O)c1c(C)nc2ccccn12 | i | 79.4µM | i | i[11.4 µM] | i | i
Cc1cc(-n2cnc3c(=O)[nH]cnc32)ccc1N | i | i[0.501 µM] | i | i | i | i
Cc1ccc(S(=O)(=O)N2CCC(C(=O)N3CCN(c4ccccn4)CC3)CC2)cc1C | nt | nt | i | nt | i | nt
CCOc1cnn(-c2cc(Oc3ccc(C)cc3)ncn2)c(=O)c1Cl | i | i | i | i | i | i
Cc1cc2ncc(C(=O)NCCc3ccc(Cl)cc3)cn2n1 | nt | nt | nt | nt | i | nt
COc1ccc(C(=O)/C=C/c2cn(CC(O)CN3CCc4ccccc43)c3ccccc23)cc1 (configuration not stated) | i | ? | nt | 22.4µM | ? | ?
CC(=O)N1CCC2(C1)N=C(c1ccccn1)C(=O)N2 (configuration not stated) | nt | nt | nt | nt | i | nt
O=C1/C(=C/c2ccco2)Oc2c1ccc(O)c2CN1CCCCC1 | i | ? | ? | i | ? | ?
O=C(Cn1cnc2cc([N+](=O)[O-])ccc2c1=O)Nc1ccc2c(c1)OCO2 | i | 40µM | i | i | ? | ?
O=C(Cn1cc(COc2cc(F)cc(F)c2)nn1)c1ccc(O)cc1 | i | nt | i | i | ? | nt
COc1cc(OC)cc(-c2nnc(SCC(=O)N3CCC(C)CC3)o2)c1 | i | 22µM | nt | i | i | i
NC(=S)NN=Cc1nccc2c(C(F)(F)C(F)(F)C(F)(F)F)cccc12 | nt | nt | i | nt | ? | nt
COc1ccc(CC(=O)NNC(=O)c2ccc(NC(C)=O)cc2)cc1 | i | 45µM | i | i | i | i
C=CCn1c(SCC(=O)Nc2cc(C)on2)nc2sc3c(c2c1=O)CCCC3 | i | i[12.7 µM] | 26.7µM | i[11.4 µM] | i | i
COc1ccc([C@H]2Cc3cccc(O)c3C(=O)O2)cc1O | i | i[2.33 µM] | i | i | i | i
CC(=O)c1ccc(NC(=O)CCc2nc3sc4c(c3c(=O)[nH]2)CCCC4)cc1 | i | ? | i | i | ? | 56µM
Cc1c2oc3c(C)ccc(C(=O)N[C@@H]4C(=O)N[C@H](C(C)C)C(=O)N5CCC[C@H]5C(=O)N(C)CC(=O)N(C)[C@@H](C(C)C)C(=O)O[C@@H]4C)c3nc-2c(C(=O)N[C@@H]2C(=O)N[C@H](C(C)C)C(=O)N3CCC[C@H]3C(=O)N(C)CC(=O)N(C)[C@@H](C(C)C)C(=O)O[C@@H]2C)c(N)c1=O | nt | 11µM | nt | nt | i[22.9 µM] | nt
COC(=O)c1ccc(COc2cccnc2[N+](=O)[O-])cc1 | i | i | i | i | i | i
Cc1ccsc1/C=N/n1c(-c2cccnc2)n[nH]c1=S | i | ? | i | 4.5µM | ? | i
Cc1nc(C2CCCCN2C(=O)NC2CCCCC2)n[nH]1 (configuration not stated) | nt | nt | nt | nt | i | nt
Cc1ccnc(N2C(=O)c3cccc4c([N+](=O)[O-])ccc(c34)C2=O)c1 | i | ? | ? | i | i | i
Cc1ccc(S(=O)(=O)N2[C@@H](c3ccccc3)C(C(=O)O)=CC[C@H]2c2ccc(Cl)cc2)cc1 | i | i[2.33 µM] | 24µM | i | ? | i
CC(=O)c1cccc(NC(=O)CSC(=O)c2ccccc2)c1 | i | 20µM | ? | i | i | i
Clc1cccc(CN2CCCCCC2)c1Cl | ? | 20µM | i | 0.71µM | ? | ?
C(=N\Nc1ccc2ccccc2n1)/c1ccc2c(c1)OCCO2 | i | ? | i | ? | ? | ?
SMILES | HP1b binding inh | G9a block | PLK1 PBD block | JMJD2A Tudor | ALOX12 inh | BAZ2B inh
C[C@H](O)c1onc(-c2ccccc2)c1C(=O)N1CCOCC1 | nt | nt | nt | nt | i | nt
Cc1ccc2nc(CN3CCCC(CO)(CC4CC4)C3)cn2c1 (configuration not stated) | nt | nt | nt | nt | i | nt
Cc1ccc(C2/C(=C(\O)c3cnn(-c4ccccc4)c3C)C(=O)C(=O)N2CCN(C)C)o1 (configuration not stated) | i | i | i | i[11.4 µM] | ? | i
COc1ccc(N2CCN(Cc3nnnn3C3CCCCC3)CC2)cc1 | ? | 50.1µM | i | i | i | i
COc1cccc(-c2nn(C)c3sc(C(=O)N4CCN(c5cccc(C(F)(F)F)c5)CC4)cc23)c1 | i | i | nt | i | i | nt
CCOC(=O)COn1c(-c2cccc(Cl)c2)nc2ccc([N+](=O)[O-])cc21 | i | 50µM | i | i | ? | i
O=S(=O)(NCc1ccc2c(c1)OCO2)c1ccc2c(c1)oc1ccccc12 | i | i[12.7 µM] | i | i | i | i
COc1ccc(CNC(=O)[C@H](C)[C@@H]2C[C@@]2(C)[C@@H](NC(=O)OCc2ccccc2)c2ccccc2)cc1OC | i | 50µM | i | i | i | i
